# High-throughput results as filed in PubChem.
# FLuc modulator – inhibits or activates purified firefly luciferase, miR-21 counter-screen | purified FLuc, Km substrates, luminescence inhibition | 360,000 tested, 6.9% active | Potency, µM (highest dose often 57.5 µM), for the others: at the top dose activity change, negative = inhibition, usual class: inhibitors | P08659 | AID 588342;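 further: plate controls were vehicle for no effect and reference inhibitor for full effect; nearly all actives have a fitted effect of over 55% in size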
# Target sequence (P08659 whole entry, looked up): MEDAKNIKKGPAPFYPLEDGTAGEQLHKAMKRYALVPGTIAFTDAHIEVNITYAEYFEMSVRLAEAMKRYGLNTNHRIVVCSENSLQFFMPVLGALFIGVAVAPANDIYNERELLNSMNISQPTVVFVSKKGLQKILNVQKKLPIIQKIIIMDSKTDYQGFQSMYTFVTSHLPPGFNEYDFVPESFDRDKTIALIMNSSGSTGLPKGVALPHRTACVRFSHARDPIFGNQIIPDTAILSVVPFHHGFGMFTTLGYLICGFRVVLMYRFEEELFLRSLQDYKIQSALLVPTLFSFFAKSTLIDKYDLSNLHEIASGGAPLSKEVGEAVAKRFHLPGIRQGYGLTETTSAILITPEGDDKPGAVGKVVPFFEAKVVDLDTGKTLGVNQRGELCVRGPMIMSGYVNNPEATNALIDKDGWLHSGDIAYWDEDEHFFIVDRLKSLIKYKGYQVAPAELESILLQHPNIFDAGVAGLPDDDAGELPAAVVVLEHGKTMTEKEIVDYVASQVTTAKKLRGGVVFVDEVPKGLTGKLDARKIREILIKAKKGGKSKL
#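 Purified P. pyralis luciferase (10nM final) with 10uM D-luciferin and 10uM ATP (Km levels) in 50mM Tris acetate pH 7.5, 10mM Mg acetate, 0.01% Tween-20, 0.05% BSA; qHTS 6-point titration, ~60 µM downward; luminescence read.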
# NPC1 prom act – activates the NPC1 promoter; Potency, µM (titrated, usually from 9.22 µM), for the others: top-dose activation, most hits filed as activators; Huh7 NPC1 promoter luciferase reporter, 24 h; 320,000 tested, 2.4% active; further: % of control where 0% means no effect; nearly all actives have a fitted effect of over 60% in size
#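 Cells: Huh7 expressing luciferase under the NPC1 promoter, 1500/well. Seeded 2 h, compound added, incubated 24 h at 37 °C. Luciferase reagent, 10 min ambient, then luminescence.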
# Rab9 promoter act – activators of Rab9 promoter. Huh7 Rab9 promoter-luciferase reporter, luminescence, 24 h. Potency, µM (highest dose often 9.22 µM), for inactives: top-dose activation, negative = inhibition, actives largely listed as activators. 320,000 tested, 2.8% active; further: % of control where 0% means no effect; nearly all actives have a fitted effect of over 60% in size
#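 Huh7 cells stably carrying a Rab9 promoter-luciferase reporter, 1500 cells per well in OP-MEM I with 10% FBS, treated with compound 24 hours at 37C. Luciferase activity read by luminescence after 10 minutes with Amplite reagent.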
# KinaseGlo FLuc – Kinase-Glo luciferase inhibition (counter-screen). Potency, µM (highest dose often 38.3 µM), for inactives: at the highest dose activity change, negative = inhibition, most hits filed as inhibitors. Kinase-Glo luciferase, ATP luminescence, 8 min. AID 1379. Q27757. 200,000 tested, 0.28% active; further: on the % scale 0 is the no-effect control and ±100 the full control effect; nearly all actives have a fitted effect of over 60% in size
#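 Inhibition of Kinase-Glo luciferase light generation was assessed at 10 uM ATP in pH 7.2 imidazole buffer, with luminescence measured after eight minutes at ambient temperature.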
# ELG1 genotox – genotoxicity induction in ELG1-luciferase HEK293T cells | AID 504466 | 330,000 tested, 1.3% active | Potency, µM (titrated, usually from 46 µM), for inactives: at the top dose activity change, positive = activation, hits mostly activators | HEK293T ELG1-luciferase reporter, luminescence, 16 h; further: % of control where 0% means no effect; nearly all actives have a fitted effect of over 60% in size
#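 After overnight (16 hr) compound treatment at 37 °C, ELG1-luciferase HEK293T cells were lysed with ONE-Glo; luminescence quantified 30 min later at room temperature.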
# SMN2 splice up – SMN2 splice variant enhancement; HEK293 SMN2-luciferase splicing reporter, luminescence, 30-36 h; Potency, µM (doses to about 46.1 µM), for the others: top-dose activity change, positive = activation, most hits filed as activators; 210,000 tested, 2.8% active; AID 1458; further: % of control where 0% means no effect; nearly all actives have a fitted effect of over 55% in size
#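 qHTS luciferase splicing reporter: luminescence rises when SMN2 exon 7 is included in transfected HEK293 cells. Compound exposure lasted 30-36 h at 37C, with 4.5 mM final sodium butyrate as control, followed by a ONE-Glo read.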
# The depositor's hits bear a star; ? = inconclusive; nt = no result given; [ ] = remark or other dose. Hits are enriched below; roughly 7.3% of the tested compounds scored in any of these assays. The call rests on the fitted dose curve; in most records, active means well fitted curve in the direction sought with a large enough effect; inconclusive means small, poorly fitted or top-dose-only effect, or another doubt; inactive means no such curve, though single readings can be large; an effect the other way counts as inactive or inconclusive. Potency means the concentration at half of the fitted maximal effect.
SMILES,FLuc modulator,NPC1 prom act,Rab9 promoter act,KinaseGlo FLuc,ELG1 genotox,SMN2 splice up
Cc1nn(-c2nc3ccccc3[nH]2)c(N)c1-c1ccccc1,1.9µM*,1.6µM*,0.63µM*,-11%,?,2µM*
CN(C)CCCNCCCN,nt,nt,nt,nt,nt,-3%
COC(=O)NC(C(=O)OC)(C(=O)OC)c1ccccc1,nt,nt,nt,0%,nt,9%
CCc1nc2nc(C)cc(Nc3cc(C)ccc3C)n2n1,0%,nt,nt,nt,nt,-4%
O=C(NCc1ccccn1)c1ccc([N+](=O)[O-])cc1,-2%,-1%,-3%,-1%,-1%,-5%
CS(=O)(=O)Nc1c(O)ccc2c1CCCC2C1=NCCN1 (stereo not drawn),nt,nt,nt,nt,nt,2%
O=C(C#Cc1ccccc1)c1ccco1,15µM*,-42%,-45%,nt,-58%,nt
CCOC(=O)N1CCN(C(=O)CNC(=O)c2nn(-c3ccc(OC)cc3)c(=O)c3ccccc23)CC1,3.8µM*,6%,?,2%,0%,25%
CC(=O)c1cccc(NC(=O)c2ccc(Br)o2)c1,?,24%,27%,0%,16%,17%
COc1ccccc1NC(=O)CN1C(=O)CC(c2ccc(C)c(C)c2)=Nc2ccccc21,13µM*,nt,nt,nt,nt,nt
Cc1cccc(-c2noc(-c3ccccc3C(=O)NCC3CCCO3)n2)c1 (stereo not drawn),11µM*,?,15%,-5%,1%,11%
CCCS/C(N)=N/N=C/c1ccccc1O,9.5µM*,2.8µM*,2.5µM*,-2%,3.2µM*,11µM*
COCCNC(=O)c1ccccc1NC(=O)c1nsc2ccccc12,19µM*,nt,nt,nt,nt,nt
O=C(Nc1ccc(OCc2ccccc2Cl)cc1)c1cccnc1,?,-3%,1%,nt,2%,nt
COc1ccc(NC(=O)N/C=C/c2ccccc2)cc1,?,2µM*,3.5µM*,-2%,?,16µM*
C=CC(C1=CC(=O)C(OC)=CC1=O)c1ccc(O)cc1 (stereo not drawn),nt,nt,nt,0%,nt,-2%
O=C(CCNc1cccc(Cl)c1)c1cccs1,?,16%,26%,-5%,8%,-5%
CCN(CC)c1nc2c(S(=O)(=O)c3ccc(C)cc3)nnn2c2ccsc12,-9%,nt,nt,nt,nt,nt
CC(=O)c1sc(NC(=O)c2ccc3c(c2)OCO3)nc1C,4.8µM*,2.5µM*,3.5µM*,nt,10µM*,nt
CC(=O)Oc1ccc2c(=O)oc(-c3ccccc3C)nc2c1,19µM*,-2%,0%,nt,0%,nt
COc1nc(Oc2ccc(=O)n(-c3ccccc3)n2)nc(N(C)C)n1,-6%,nt,nt,nt,nt,-2%
CC(C)[C@@H](CC(=O)N[C@@H]1CCCC[C@H]1C(=O)N[C@H](CC(=O)N[C@@H](CCC(=O)O)CC(=O)O)Cc1c[nH]c2ccccc12)NC(=O)C[C@H](Cc1ccccc1)NC(=O)[C@@H]1CNCC[C@H]1N,nt,nt,nt,0%,nt,-6%
Cc1cccc(C(=O)N/N=C/c2ccc(OC3CSC3)cc2)c1,11µM*,12%,2%,-2%,12%,-2%
Nc1[nH]n(-c2ccccc2)c(=O)c1N=Nc1ccccc1,5.4µM*,2.5µM*,3.5µM*,nt,21µM*,nt
CC(C)(C)C(=O)Nc1cccc(-c2cn3cccnc3n2)c1,-3%,nt,nt,nt,nt,nt
SMILES,FLuc modulator,NPC1 prom act,Rab9 promoter act,KinaseGlo FLuc,ELG1 genotox,SMN2 splice up
C/C=C(\C)C(=O)O[C@H]1C[C@@]2(C)CCC(C(C)C)C2(O)CC[C@@]1(C)O (stereo partly drawn),nt,nt,nt,-1%,nt,-11%
COc1ccc(-c2nnc(SC(C)C(=O)NNC(=O)c3ccc(C)cc3)o2)cc1 (stereo not drawn),-19%,3%,14%,0%,2%,-27%
CC(C)(C)c1ccc(C(=O)Nc2cccc3ncccc23)cc1,13µM*,-2%,5%,nt,-4%,nt
Clc1ccc(CSc2ccc(-c3cccs3)nn2)cc1,0%,nt,nt,nt,nt,nt
O=C(NCCc1ccccc1)/C(=N\O)c1ccccc1,15µM*,3.2µM*,4µM*,-7%,?,?
Cc1cc(C(=O)N/N=C/c2cccc3ccccc23)c(C)o1,19µM*,13%,19%,nt,?,nt
O=C(O)/C=C/c1ccccc1Oc1ccc(Cl)cc1Cl,15µM*,0%,-3%,-2%,1%,3%
COc1ccc(CNC(=O)c2cc(COc3c(F)cccc3F)on2)cc1OC,-5%,-3%,-1%,nt,-5%,nt
CC(=O)c1ccc(NC(=O)c2cnn3ccccc23)cc1,5.4µM*,0.35µM*,0.35µM*,-14%,1.3µM*,-37%
COc1cc(/C=N/N2C(=O)c3ccccc3C2=O)ccc1O,12µM*,-1%,-2%,-9%,0%,15%
Nn1c(Nc2ccccc2)nc2sc3c(c2c1=O)CCC3,9.5µM*,20%,11%,-1%,?,-51%
Cc1ccc(C(=O)N/N=C/c2ccc(S(=O)(=O)O)o2)c(Cl)c1,15µM*,-2%,-20%,15%,0%,9%
CN1CCN(c2ccccc2NC(=S)NC(=O)c2cc3ccccc3o2)CC1,0%,0%,4%,nt,0%,nt
CCCc1ccc(C(=O)NNc2cccc(C)c2)cc1,21µM*,29%,20%,nt,?,nt
CCOc1ccc(NC(=O)CCS(=O)(=O)c2ccc3nc(C)sc3c2)cc1,1%,nt,nt,nt,nt,nt
CC(=O)Oc1ccc2nc(/C=C/c3ccccc3)oc(=O)c2c1,1.1µM*,-5%,4%,nt,3%,nt
CCCCc1ccc(NC(=S)Nc2ccc(Nc3ccc(OC)cc3)cc2)cc1,1%,0%,-4%,0%,-6%,-31%
CCOc1ccc(OCc2ccc(C(=O)O)o2)cc1,3.4µM*,?,0.28µM*,-1%,?,0.89µM*
Cc1nn(-c2ccccc2)c(Cl)c1/C=N/NC(=O)CNc1n[nH]c(=O)[nH]c1=O,?,1%,-1%,0%,2%,-9%
